Data on 15 molecules can be found in PubChem BioAssay (NCI).

About 83,000 compounds went through this panel and 20% of them were active in at least one assay; those are over-represented in the sample as a whole.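 In brief: 96-well plates, 48 h treatment, single concentration, percent growth endpoint.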 Unmarked numbers belong to inactive results. Active and inactive are the calls of the source. How the source made its calls: active means growth percent below 10; inactive means the rest.

Common to all, as to experiment: NCI-60 one-dose screen, 48 h (100 = growth as untreated, 0 = no growth, -100 = all killed)
What all share (settings): 10 µM

For experiment [1], the system named is NCI-H23 lung.
Experiment [2] has as its system NCI-H226 lung.
Experiment [3] deals with NCI-H322M lung.
Experiment [4] has as its system HOP-62 NSCLC.
Experiment [5] concerns NCI-H460 lung.
In experiment [6] the test system is HOP-92 NSCLC.
Experiment [7] relates to NCI-H522 lung.
Experiment [8] deals with A549/ATCC NSCLC.
The subject of experiment [9] is 786-0 renal.
Experiment [10] relates to COLO 205 colon.

In the case of `CCCC(=O)Nc1ccc2c(c1)CN1C(=O)c3ccccc3C1=N2`, the growth is 106% in [1]; 100% in experiment [2]; 99.1% in experiment [3]; 104% in experiment [4]; 103% in experiment [5]; 95.3% in experiment [6]. Besides, the growth in experiment [7] is 106%; in [8] it was 90%; in experiment [9] it was 99.2%; in experiment [10], 109%.

On to `COC(=O)C(C)Oc1ccc(OC#N)cc1` (stereo not given), for which the growth in experiment [1] was 95%; in [2], 97.3%; in [3], 100%; in [4], 98.2%; in [5], 103%; in [6], 95.3%. Also, the growth in experiment [7] was 103%; in experiment [8] it was 99.4%; in [9], 102%; in [10], 107%.

Turning to `CCOC(=O)/C(=C/c1ccc(OC)cc1)N(CC)CC`, the growth in experiment [1] was 96.3%; in [2] it was 97%; in experiment [3], 105%; in [4], 103%; in [5], 103%; in experiment [6], 81.4%. Also, the growth is 94.1% in [7], 101% in experiment [8], 103% in experiment [9] and 115% in experiment [10].

As to `Nc1ccc(C(=O)c2ccc(N)c(Br)c2)cc1Br`, the growth is 44.4% in experiment [1]; 65.3% in [2]; 65.5% in experiment [3]; 29.5% in [4]; -0.543% (active) in [5]; 34.7% in experiment [6]. Further, the growth in experiment [7] was -36.1% (active); in experiment [8], 17.9%; in [9], 34%; in [10], -30.6% (active).

For the molecule `O=C(O)c1cc([N+](=O)[O-])ccc1Cl`, the growth in experiment [1] was 104%; in experiment [2], 107%; in [3], 117%; in experiment [4], 113%; in [5], 114%; in [6] it was 82.1%. Besides, the growth was 73% in experiment [7], 95.3% in [8], 99.2% in experiment [9] and 107% in experiment [10].

Consider `O=C(Cc1nc2ccc([N+](=O)[O-])cc2nc1CC(=O)c1ccccc1)c1ccccc1`, for which the growth in experiment [1] was 43.9%; in experiment [2], 68%; in experiment [3], 61%; in experiment [4], 79.8%; in experiment [5] it was 52.9%; in [6], 71.5%. Also, the growth in [7] was 31.5%; in experiment [8], 58.8%; in [9] it was 42%; in experiment [10], 91.3%.

On to `CC(C)OC(=O)c1cc(NC(=S)OC(C)C)ccc1Cl`, for which the growth is 79.7% in experiment [1]; 86.6% in experiment [2]; 85.8% in experiment [3]; 91.5% in experiment [4]; 108% in experiment [5]; 73.8% in experiment [6]. For the same molecule, the growth was 77.4% in experiment [7], 70.6% in experiment [8], 82.2% in experiment [9] and 102% in experiment [10].

On to `CCCCCCCCCCCCCC(=O)Oc1ccc[nH]c1=O`, for which the growth in [1] is 105%; in experiment [2], 92.7%; in experiment [3] it was 87%; in experiment [4], 94.1%; in experiment [5], 105%; in [6], 84.9%. Further, the growth is 90.7% in experiment [7], 89.4% in experiment [8], 89.7% in experiment [9] and 112% in [10].

On to `COc1ccccc1NC(=O)C1=C(C)NC(C)=C(C(=O)Nc2ccccc2OC)C1c1cccc([N+](=O)[O-])c1`, for which the growth in experiment [1] was 76.6%; in [2], 74.7%; in experiment [3], 91.2%; in [4], 68.5%; in experiment [5], 67.5%; in experiment [6] it was 56.8%. Also, the growth is 72.4% in experiment [7], 67% in [8], 84.6% in [9] and 89.3% in experiment [10].

Regarding `COC1=CC(=O)c2nc(Cl)ccc2C1=O`, the growth in experiment [1] was -15.2% (active); in experiment [2], 26.6%; in experiment [3], 106%; in experiment [4], 89.4%; in experiment [5] it was 115%; in experiment [6], -18.4% (active). Also, the growth in experiment [7] is -51.2% (active); in experiment [8], 98.3%; in experiment [9], 72.4%; in experiment [10], 102%.

Consider `CCOC(=O)C1=C(C)NC(=O)NC1c1cccs1` (stereo not given), for which the growth in experiment [1] is 98.4%; in experiment [2], 110%; in experiment [3] it was 111%; in [4], 109%; in experiment [5], 118%; in [6] it was 107%. The growth is 101% in [7], 94.8% in experiment [8], 106% in [9] and 107% in [10].

As to `CC1(C)S(=O)(=O)OCCOS1(=O)=O`, the growth in experiment [1] was 103%; in experiment [2], 102%; in experiment [3], 100%; in experiment [4], 98.4%; in [5], 105%; in experiment [6], 83.8%. Also, the growth in experiment [7] is 99.6%; in [8], 92%; in [9] it was 102%; in experiment [10], 116%.

As for `O=C(Nc1cc(-c2ccccc2)[nH]n1)c1ccc(Cl)cc1`, the growth was 87.8% in experiment [1]; 88.4% in [2]; 79.4% in experiment [3]; 88.3% in experiment [4]; 56% in [5]; 81.4% in experiment [6]. In addition, the growth is 72.5% in experiment [7], 70.3% in [8], 79.5% in experiment [9] and 104% in experiment [10].

Turning to `COc1ccc(-c2cc(-c3cc(-c4ccc(OC)cc4)nc(N)n3)nc(N)n2)cc1`, the growth was 102% in [1]; 99.4% in experiment [2]; 94.3% in experiment [3]; 94.7% in [4]; 99.5% in experiment [5]; 105% in [6]. The growth in experiment [7] was 100%; in experiment [8], 97.8%; in experiment [9], 103%; in [10] it was 107%.

For the molecule `CCOC(=O)c1cc(/C=C/c2ccc(Cl)cc2Cl)on1`, the growth is 47.4% in experiment [1]; 14.9% in experiment [2]; 81.6% in [3]; 81% in experiment [4]; 3.82% (active) in experiment [5]; 100% in experiment [6]. In addition, the growth in [7] was 54.5%; in experiment [8], 91.6%; in experiment [9], -68.6% (active); in experiment [10], 57.4%.
